# “And” between values parts separate entries of the source, which are not always exact repeats. Identical values can stand only once. Among all 5,500 compounds or so, about 2,000 (36%) were called active. Roughly 18% stayed inconclusive and do not appear here. Rule as the data show it: active = normalized growth mostly below about 0.91 (no sharp cut-off); inconclusive = no clear call, values can overlap the other calls; inactive = mostly above about 0.92. The list shows a part of the results.
# Experiment: chemical genetic growth profiling, strain panel (AID 1159580);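 also: tested at 20 µM; growth read once vehicle control cultures reached saturation at 30 °C; 1 = growth at the plate median or of vehicle wells; lower values mean less growth of the strain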
# Settings: S. cerevisiae deletion strains, growth OD
smiles,measurement,setting,value
CCC(=O)O[C@H]1CCC2C3CCC4=CC(=O)CC[C@]4(C)C3CC[C@@]21C (some centres not stated),normalized growth,"locus YAL013W, strain DEP1, stronger effect = lower value",0.792 (active)
same,normalized growth,"locus YAL021C, strain ccr4, stronger effect = lower value",0.979 (inactive)
same,normalized growth,"locus YAL026C, strain drs2, stronger effect = lower value",0.959 (inactive)
same,normalized growth,"locus YAL030W, strain snc1, stronger effect = lower value",0.924 (active)
same,normalized growth,"locus YBL061C, strain skt5, stronger effect = lower value",0.866 (active)
same,normalized growth,"locus YBR009C, strain hhf1, stronger effect = lower value",0.883 (active)
same,normalized growth,"locus YBR021W, strain FUR4, stronger effect = lower value",0.782 (active)
same,normalized growth,"locus YBR023C, strain chs3, stronger effect = lower value",0.868 (active)
same,normalized growth,"locus YBR171W, strain sec66, stronger effect = lower value",0.925 (inactive)
same,normalized growth,"locus YBR229C, strain ROT2, stronger effect = lower value",0.969 (inactive)
same,normalized growth,"locus YBR231C, strain swc5, stronger effect = lower value",0.952 (inactive)
same,normalized growth,"locus YBR279W, strain paf1, stronger effect = lower value",0.959 (inactive)
same,normalized growth,"locus YCL011C, strain gbp2, stronger effect = lower value",0.843 (active)
same,normalized growth,"locus YCL016C, strain dcc1, stronger effect = lower value",0.905 (active)
same,normalized growth,"locus YCL029C, strain bik1, stronger effect = lower value",0.857 (active)
same,normalized growth,"locus YCL069W, strain vba3, stronger effect = lower value",0.962 (inactive)
same,normalized growth,"locus YCR088W, strain abp1, stronger effect = lower value",0.957 (inactive)
same,normalized growth,"locus YDL005C, strain med2, stronger effect = lower value",0.949 (inactive)
same,normalized growth,"locus YDL035C, strain GPR1, stronger effect = lower value",0.892 (inactive)
same,normalized growth,"locus YDL040C, strain nat1, stronger effect = lower value",0.946 (inactive)
same,normalized growth,"locus YDL074C, strain BRE1, stronger effect = lower value",0.76 (active)
same,normalized growth,"locus YDL101C, strain DUN1, stronger effect = lower value",0.95 (inactive)
same,normalized growth,"locus YDL185W, strain tfp1, stronger effect = lower value",1 (inactive)
same,normalized growth,"locus YDL192W, strain arf1, stronger effect = lower value",0.985 (inactive)
same,normalized growth,"locus YDR001C, strain nth1, stronger effect = lower value",0.962 (inactive)
same,normalized growth,"locus YDR069C, strain doa4, stronger effect = lower value",0.924 (inactive)
same,normalized growth,"locus YDR101C, strain arx1, stronger effect = lower value",0.957 (inactive)
same,normalized growth,"locus YDR137W, strain rgp1, stronger effect = lower value",0.689 (active)
same,normalized growth,"locus YDR159W, strain sac3, stronger effect = lower value",0.796 (active)
same,normalized growth,"locus YDR162C, strain NBP2, stronger effect = lower value",0.808 (active)
same,normalized growth,"locus YDR195W, strain ref2",0.993 (inactive)
same,normalized growth,"locus YDR297W, strain sur2, stronger effect = lower value",0.968 (inactive)
same,normalized growth,"locus YDR318W, strain mcm21, stronger effect = lower value",0.901 (active)
same,normalized growth,"locus YDR334W, strain swr1, stronger effect = lower value",0.952 (inactive)
same,normalized growth,"locus YDR335W, strain msn5, stronger effect = lower value",0.934 (inactive)
same,normalized growth,"locus YDR388W, stronger effect = lower value",0.981 (inactive)
same,normalized growth,"locus YDR392W, strain spt3, stronger effect = lower value",0.213 (active)
same,normalized growth,"locus YDR502C, strain sam2, stronger effect = lower value",0.919 (active)
same,normalized growth,"locus YEL003W, strain gim4, stronger effect = lower value",0.943 (inactive)
same,normalized growth,"locus YEL037C, strain rad23, stronger effect = lower value",0.96 (inactive)
same,normalized growth,"locus YEL061C, strain CIN8 (second series), stronger effect = lower value",0.968 (inactive)
same,normalized growth,"locus YEL061C, strain CIN8, stronger effect = lower value",0.933 (inactive)
same,normalized growth,"locus YER015W, strain faa2, stronger effect = lower value",0.954 (inactive)
same,normalized growth,"locus YER016W, strain bim1, stronger effect = lower value",0.879 (active)
same,normalized growth,"locus YER110C, stronger effect = lower value",0.998 (inactive)
same,normalized growth,"locus YER111C, strain swi4, stronger effect = lower value",0.928 (inactive)
same,normalized growth,"locus YER155C, strain BEM2 (second series), stronger effect = lower value",0.777 (active)
same,normalized growth,"locus YER155C, strain BEM2, stronger effect = lower value",0.873 (active)
same,normalized growth,"locus YER167W, strain BCK2, stronger effect = lower value",0.909 (inactive)
same,normalized growth,"locus YFR010W, strain ubp6, stronger effect = lower value",0.992 (inactive)
same,normalized growth,"locus YGL078C, strain dbp3, stronger effect = lower value",0.984 (inactive)
same,normalized growth,"locus YGL086W, strain mad1, stronger effect = lower value",0.873 (active)
same,normalized growth,"locus YGL167C, strain pmr1, stronger effect = lower value",0.928 (inactive)
same,normalized growth,"locus YGL173C, strain kem1, stronger effect = lower value",0.887 (active)
same,normalized growth,"locus YGL227W, strain vid30, stronger effect = lower value",0.949 (inactive)
same,normalized growth,"locus YGL240W, strain doc1, stronger effect = lower value",0.928 (inactive)
same,normalized growth,"locus YGL248W, strain PDE1, stronger effect = lower value",0.916 (inactive)
same,normalized growth,"locus YGL253W, strain hxk2, stronger effect = lower value",0.872 (active)
same,normalized growth,"locus YGR135W, strain pre9, stronger effect = lower value",0.969 (inactive)
same,normalized growth,"locus YGR229C, strain SMI1, stronger effect = lower value",0.821 (inactive)
same,normalized growth,"locus YGR252W, strain gcn5, stronger effect = lower value",0.872 (inactive)
same,normalized growth,"locus YHR013C, strain ard1, stronger effect = lower value",1.02 (inactive)
same,normalized growth,"locus YHR027C, strain rpn1, stronger effect = lower value",0.967 (inactive)
same,normalized growth,"locus YHR030C, strain SLT2, stronger effect = lower value",0.889 (active) and 0.906 (inactive)
same,normalized growth,"locus YHR079C, strain IRE1 (second series), stronger effect = lower value",0.981 (inactive)
same,normalized growth,"locus YHR079C, strain IRE1, stronger effect = lower value",0.896 (inactive)
same,normalized growth,"locus YHR094C, strain hxt1, stronger effect = lower value",0.982 (inactive)
same,normalized growth,"locus YHR129C, strain ARP1, stronger effect = lower value",0.943 (inactive)
same,normalized growth,"locus YHR142W, strain chs7, stronger effect = lower value",0.737 (active)
same,normalized growth,"locus YHR200W, strain rpn10, stronger effect = lower value",0.943 (inactive)
same,normalized growth,"locus YIL066C, strain RNR3, stronger effect = lower value",0.878 (inactive)
same,normalized growth,"locus YIL073C, strain SPO22, stronger effect = lower value",0.807 (inactive)
same,normalized growth,"locus YIL125W, strain kgd1, stronger effect = lower value",0.975 (inactive)
same,normalized growth,"locus YIR030C, strain dcg1, stronger effect = lower value",0.991 (inactive)
same,normalized growth,"locus YJL092W, strain hpr5, stronger effect = lower value",0.929 (inactive)
same,normalized growth,"locus YJL095W, strain BCK1 (second series), stronger effect = lower value",0.77 (active)
same,normalized growth,"locus YJL095W, strain BCK1, stronger effect = lower value",0.724 (active) and 0.95 (inactive)
same,normalized growth,"locus YJL115W, strain asf1, stronger effect = lower value",0.945 (inactive)
same,normalized growth,"locus YJL129C, strain trk1, stronger effect = lower value",0.781 (active)
same,normalized growth,"locus YJL134W, strain LCB3, stronger effect = lower value",0.978 (inactive)
same,normalized growth,"locus YJL154C, strain vps35, stronger effect = lower value",0.943 (inactive)
same,normalized growth,"locus YJL164C, strain tpk1, stronger effect = lower value",0.893 (active)
same,normalized growth,"locus YJL166W, strain qcr8, stronger effect = lower value",0.865 (active)
same,normalized growth,"locus YJL168C, strain set2, stronger effect = lower value",0.983 (inactive)
same,normalized growth,"locus YJL187C, strain SWE1 (second series), stronger effect = lower value",0.951 (inactive)
same,normalized growth,"locus YJL187C, strain SWE1, stronger effect = lower value",0.907 (active)
same,normalized growth,"locus YJR043C, strain POL32, stronger effect = lower value",0.928 (inactive)

# Reference: PubChem BioAssay AID1159580 (chemical genetic matrix, 2015)
